Records with an inconclusive call do not appear. Activity calls are given as the source filed them. Calls follow the shape of the dose curve; as a rule, active = well fitted activation curve with a large enough effect in the signal ratio in the repeat runs (not every such curve was filed as active); inconclusive = weak or mixed curves, or effect the other way; inactive = no such curve, though single readings can be large or run the other way; the % refers to the signal ratio.
biological target: Peroxisome proliferator-activated receptor gamma (Homo sapiens) (UniProt P37231); assay: qHTS assay to identify small molecule agonists of the peroxisome proliferator-activated receptor gamma (PPARg) signaling pathway (AID 743094); settings: HEK293H PPARg-UAS-bla, beta-lactamase FRET ratio, 17 h; series mostly up to 57 µM
Sequence (P37231 whole entry, looked up): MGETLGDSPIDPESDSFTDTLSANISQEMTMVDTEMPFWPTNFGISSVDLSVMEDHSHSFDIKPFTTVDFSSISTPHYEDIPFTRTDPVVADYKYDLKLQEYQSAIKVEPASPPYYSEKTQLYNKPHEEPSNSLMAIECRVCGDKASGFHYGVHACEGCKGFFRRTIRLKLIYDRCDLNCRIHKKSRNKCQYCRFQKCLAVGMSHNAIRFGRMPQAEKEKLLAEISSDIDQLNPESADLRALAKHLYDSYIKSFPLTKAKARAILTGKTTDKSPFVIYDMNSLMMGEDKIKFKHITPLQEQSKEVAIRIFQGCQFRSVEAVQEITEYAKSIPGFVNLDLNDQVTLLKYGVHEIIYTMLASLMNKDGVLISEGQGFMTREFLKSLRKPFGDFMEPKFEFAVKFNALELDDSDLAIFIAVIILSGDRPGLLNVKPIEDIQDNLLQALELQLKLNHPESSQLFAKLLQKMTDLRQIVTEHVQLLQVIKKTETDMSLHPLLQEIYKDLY
Source text: U.S. Tox21 Program National Center for Advancing Translational Sciences [NCATS] NIH Chemical Genomics Center [NCGC] U.S. Environmental Protection Agency [EPA] National Institutes of Environmental Health Sciences [NIEHS] National Toxicology Program [NTP] U.S. Food and Drug Administration [FDA] Tox21 Assay Overview: The peroxisome proliferator-activated receptors (PPARs) are lipid-activated transcription factors of the nuclear receptor superfamily with three distinct subtypes namely PPAR alpha, PPAR delta (also called PPAR beta) and PPAR gamma (PPARg). All these subtypes heterodimerize with Retinoid X receptor (RXR) and these heterodimers regulate transcription of various genes. PPAR-gamma receptor (glitazone receptor) is involved in the regulation of glucose and lipid metabolism. To identify the compounds that activate PPAR-gamma signaling, GeneBLAzer PPAR gamma UAS-bla HEK293H cell line (Invitrogen, Carlsbad, CA, USA) containing a beta-lactamase reporter gene under control of the control of an upstream activator sequence (UAS) stably integrated into HEK293H cells was used to screen Tox21 compound library.
Tox21 Assay Protocol Summary: PPARg-bla cells were dispensed at 3000 cells/6uL/well in 1536-well black wall/clear bottom plates using a Multidrop Combi (Thermo Fisher Scientific, Waltham, MA) dispenser. After the assay plates were incubated at 37C and 5% CO2 for 5 h, 23 nL of compounds dissolved in DMSO, positive controls or DMSO only was transferred to the assay plate by a Pintool station (Kalypsys, San Diego, CA). The assay plates were incubated at 37C for 17 h. After 1 uL of LiveBLAzerTM B/G FRET substrate was added using a Bioraptr Flying Reagent Dispenser (FRD) workstation (Beckman Coulter, Indianapolis, IN, USA), the plates were incubated at room temperature for 1 h, and fluorescence intensity was measured by an Envision plate reader (PerkinElmer, Shelton, CT).
% is scaled to controls: 0 for no effect and ±100 for the full control effect.

SMILES | outcome | activation
C=CC(=O)CC | inactive | –
COC(=O)C(c1ccccc1Cl)N1CCc2sccc2C1 (stereo not given) | inactive | –
CCCC(C)C(O)CC (stereo not given) | inactive | –
Cc1ccccc1C#N | inactive | –
CN(C)CCCN(C)C | – | -0.396% [at 7.08 µM] (inactive)
COc1ccc(Cl)cc1C | inactive | –
CNC(C)=O | inactive | –
O=c1c(O)c(O)c1=O | inactive | –
CN(C)c1cc(NC(=O)CNC(C)(C)C)c(O)c2c1C[C@H]1C[C@H]3[C@H](N(C)C)C(=O)C(C(N)=O)=C(O)[C@@]3(O)C(=O)C1=C2O | inactive | –
CCCCCCCC(=O)N(C)C | inactive | –
CCC(C)(C)C | inactive | –
C=CCON/C(CCC)=C1\C(=O)CC(C)(C)C(C(=O)OC)=C1O | inactive | –
CCCCCCCCCCCBr | inactive | –
C=CC(=O)OCCOCCOCC | inactive | –
CC/C=C\CCOC(=O)c1ccccc1 | inactive | –
CCCCCCCOC(C)=O | inactive | –
O=C(OOC(=O)c1ccccc1)c1ccccc1 | inactive | –
O=C(O)CCCCCCCCCC(=O)O | inactive | –
CCCCCC(=O)CC | inactive | –
C=CCOC(=O)CCCCCCCC | inactive | –

SMILES | outcome | activation
COCCCOc1cc(C[C@@H](C[C@H](N)[C@@H](O)C[C@H](C(=O)NCC(C)(C)C(N)=O)C(C)C)C(C)C)ccc1OC | inactive | –
CCCCCCCCCCCC(C)=O | inactive | –
NCC1CCC(C(=O)Oc2ccc(CCC(=O)O)cc2)CC1 (stereo not given) | inactive | –
CCCC[O][Al]([O]CCCC)[O]CCCC | inactive | –
O=CN1CCCCC1 | inactive | –
COC(=O)c1c(C)cc(O)c(C)c1O | inactive | –
CCCCc1ccc(Cl)cc1 | inactive | –
N=C(N)N | inactive | –
COC(C)(C)CC(C)=O | inactive | –
CCNC(=O)C(C)OC(=O)Nc1ccccc1 (stereo not given) | inactive | –
C[C@H]1COc2c(C3(N)CC3)c(F)cc3c(=O)c(C(=O)O)cn1c23 | inactive | –
O=Cc1ccc(C(=O)O)cc1 | inactive | –
C/C=C(\C)C(=O)OC/C=C(\C)CCC=C(C)C | inactive | –
CCN(CC)CC | inactive | –
C[C@]12C=CC(=O)C=C1[C@@H](F)C[C@@H]1[C@@H]2[C@@H](O)C[C@@]2(C)[C@H]1CC[C@]2(O)C(=O)CO | inactive | –
Cc1ccc(O)c([N+](=O)[O-])c1 | inactive | –
O=C1Nc2ccccc2C1=O | inactive | –
CC(C)(C)C(=O)NCCCC(=O)O | inactive | –
Cc1nc2ccc(Cl)cc2[nH]1 | inactive | –
CCCCCCCCOCCC#N | inactive | –
